# PubChem BioAssay AID1159607 (Small Molecule Screening Facility, UW Madison, 2016)
# Several values for one entry are separate records, joined by “and”; a condition that tells them apart may be missing. Equal values may be shown once. Out of some 70,000 compounds screened, about 400 (0.57%) were called active. Rule as the data show it: active = FP signal below about 40; inactive = the rest. The sample as a whole holds a higher share of actives than the screen did.
# System: RMI core complex (RMI1/RMI2) binding to FANCM MM2 peptide, human
# Assay: disruptors of RMI1/RMI2 association with MM2 peptide – biochemical, fluorescence polarization, human, primary screen (AID 1159607)
# Settings: RMI core complex with F-MM2 peptide, at 33 µM, active compounds read low
row,SMILES,FP signal (polarization)
1,O=C(/C=C/c1cccs1)Nc1nnc(-c2cc3ccccc3o2)o1,56 (inactive)
2,CCc1cc(C(=O)c2ccc(OC)cc2)c(NC(=O)CN2CCN(C)CC2)s1,69 (inactive)
3,CSc1cccc(NC(=O)C(=O)NCCN2CCN(c3ccccc3F)CC2)c1,87 (inactive)
4,COc1ccc(-c2cc(=O)n(CC(=O)N3CCN(c4ccccc4OC)CC3)cn2)cc1,65 (inactive)
5,Cc1cc(C)c2nc(N(CCN(C)C)C(=O)/C=C/c3cccs3)sc2c1,92 (inactive)
6,Cc1ccc(C)c(NC(=O)CCS(=O)(=O)c2ccccc2)c1,70 (inactive)
7,Cc1cc(-c2nnc(NC(=O)/C=C/c3ccccc3Cl)o2)nn1C,63 (inactive)
8,CN(C)c1ccc(C=NS(=O)(=O)c2cccs2)cc1,57 (inactive)
9,O=C(Nc1cc2ccccc2cc1NC(=O)c1ccc(N2C(=O)CCC2=O)cc1)c1ccc(N2C(=O)CCC2=O)cc1,57 (inactive)
10,N#CC(C#N)=C1SCN(c2cccc(Cl)c2)CS1,-20 (active)
11,O=C(CC1CCCCN1S(=O)(=O)c1ccc(F)cc1)NCc1ccc2c(c1)OCO2 (stereo unspecified),68 (inactive)
12,CN1C(=O)C(C)(C)COc2ccc(NC(=O)c3ccc(Br)cc3)cc21,68 (inactive)
13,Cc1ccc(S(=O)(=O)Nc2ccc3c(c2)C(=O)NCCO3)c(C)c1,64 (inactive)
14,O=C(COc1ccc(Cl)cc1Cl)Nc1nnc(SCC(=O)Nc2nnc(-c3cccc([N+](=O)[O-])c3)s2)s1,16 (active)
15,COC(=O)c1c(N2C(=O)C3ON(c4ccc(Cl)cc4)C(c4ccco4)C3C2=O)sc(C)c1C (stereo unspecified),25 (active)
16,O=C(C1=C(O)C(=O)N(CCCN2CCOCC2)C1c1ccco1)c1cccs1 (stereo unspecified),57 (inactive)
17,CS(=O)(=O)NCC(c1ccco1)N1CCOCC1 (stereo unspecified),57 (inactive)
18,Cc1cc(-c2nnc(NC(=O)CCCS(=O)(=O)c3ccc(F)cc3)o2)nn1C,61 (inactive)
19,CC1=NN(c2ccccc2)C(=O)C1=Cc1c(C)[nH]n(-c2ccccc2)c1=O,53 (inactive)
20,CC(C)c1c(O)ccc2c1CCC1[C@@](C)(CO)CCC[C@]21C (stereo partly specified),58 (inactive)
21,CC(=O)SCC(=O)Nc1sccc1C#N,66 (inactive)
22,CCSc1cccc(C(=O)Nc2ccc3nc(C)sc3c2)c1,80 (inactive)
23,Cn1nc(-c2cccc(NC(=O)c3ccccc3C(F)(F)F)c2)ccc1=O,56 (inactive)
24,O=C(CC1CCCCN1S(=O)(=O)c1cccs1)Nc1ncccn1 (stereo unspecified),69 (inactive)

row,SMILES,FP signal (polarization)
1,C=CCn1c(SCC(=O)Nc2nsc(-c3ccccc3)n2)nc2scc(-c3ccco3)c2c1=O,98 (inactive)
2,COc1ccc2nc(-c3ccc(NC(=O)c4c(F)cccc4Cl)cc3)cn2n1,122 (inactive)
3,Clc1ccc(C=Nc2cccnc2)c(Cl)c1,63 (inactive)
4,O=C(Nc1ccc([N+](=O)[O-])cc1)Nc1nc(-c2nc3ccccc3s2)cs1,65 (inactive)
5,O=C(c1cccc(C(F)(F)F)c1)N1CCC(c2nnc(C3CC3)s2)CC1,61 (inactive)
6,CCOc1ccc(NC(=O)CC(NCCc2ccc(OC)cc2)C(=O)O)c([N+](=O)[O-])c1 (stereo unspecified),51 (inactive)
7,O=C1NC(=O)c2cc(S(=O)(=O)N(CCO)CCO)cc3cccc1c23,56 (inactive)
8,COC1C=CC23c4cc5c(cc4CN(CC2O)[C@@H]3C1)OCO5 (stereo partly specified),63 (inactive)
9,COc1cc(-c2noc(-c3cc(-c4ccccc4)n[nH]3)n2)cc(OC)c1OC,95 (inactive)
10,O=C(Cc1csc(Nc2ccccc2)n1)NCc1ccccc1Cl,63 (inactive)
11,CCc1nnc(NC(=O)CSc2ccc3nc(-c4ccccc4)cn3n2)s1,55 (inactive)
12,Cc1ccc(C(C)C)c(OCCCn2c3ccccc3c3nc4ccccc4nc32)c1,27 (active)
13,OCc1cnc(SCc2ccc(Cl)c(Cl)c2)n1Cc1ccc(F)cc1,67 (inactive)
14,CCN1CCOc2ccc(NC(=O)c3cc4ccccc4oc3=O)cc2C1=O,62 (inactive)
15,O=C(c1ccc(=O)n(Cc2cccc(F)c2)n1)N1CCN(Cc2ccccc2)CC1,59 (inactive)
16,COc1ccc(-c2nc(NC(=O)c3cccc(NS(=O)(=O)c4ccccc4)c3)sc2C)cc1,52 (inactive)
17,Clc1ccc(-c2csc(-c3ccncc3)n2)cc1,51 (inactive)
18,CC1=NN(CCN2CCCCC2)c2nc3c(c(=O)n(CCN4CCCCC4)c(=O)n3C)n2C1C (stereo unspecified),65 (inactive)
19,O=C(CSc1nnc(CNC(=O)c2ccc(F)cc2)o1)Nc1ccc2c(c1)OCO2,57 (inactive)
20,COc1ccc(OC)c(Nc2nc(CC(=O)Nc3nc4ccccc4s3)cs2)c1,66 (inactive)
21,Cc1nc(-c2ccc(S(=O)(=O)N3CCN(C(=O)c4ccco4)CC3)s2)cs1,60 (inactive)
22,Cc1ccc(S(=O)(=O)/C(C#N)=C/N2CCN(c3cccc(Cl)c3)CC2)cc1C,71 (inactive)
23,COc1ccc(C)c2sc(N(Cc3cccnc3)C(=O)/C=C/c3ccccc3)nc12,55 (inactive)
24,O=C(COc1ccc(Cl)cc1)Nc1ccc2c(c1)C(=O)NCCO2,60 (inactive)

row,SMILES,FP signal (polarization)
1,O=C(CCn1cncn1)N1CCN(C(=O)N2CCOCC2)CC1,63 (inactive)
2,COC(=O)c1cccn1-c1ccc(F)cc1,56 (inactive)
3,COc1ccccc1CCNC(=O)CSc1nnc2ccc(-c3cccnc3)nn12,55 (inactive)
4,CSc1cccc(NC(=O)C(=O)NCCc2ccccc2)c1,65 (inactive)
5,O=C(Nc1ccc(Br)cc1)Nc1c[nH]c2ccccc12,56 (inactive)
6,CSc1ccc2nc(NC(=O)c3ccc(S(=O)(=O)N4CCc5ccccc5C4)cc3)sc2c1,70 (inactive)
7,O=C(CCCSc1ccc(NC(=O)C2CC2)nn1)NCc1ccccn1,67 (inactive)
8,Nc1ccc2c(c1)N(C(=O)c1ccccc1)CCC2,68 (inactive)
9,Cn1nccc1-c1nnc(NC(=O)c2c(F)cccc2Cl)o1,75 (inactive)
10,Cc1ccccc1OCCCn1c(C2CC(=O)N(C(C)(C)C)C2)nc2ccccc21 (stereo unspecified),69 (inactive)
11,Cc1nc2c(=O)n(Cc3cccc(F)c3)nc(-c3ccco3)c2s1,62 (inactive)
12,CCCc1cc(=O)n(CC(=O)Nc2ccccc2F)cn1,65 (inactive)
13,C(=N/NC1=NCCN1Cc1ccccc1)/c1ccc2c(c1)OCO2,51 (inactive) and 48 (inactive)
14,CCOC(=O)N1CCc2c(sc(NC(=O)CSc3ccccc3)c2C(N)=O)C1,67 (inactive)
15,Cc1c(NC(=S)Nc2ccc3c(c2)OCO3)c(=O)n(-c2ccccc2)n1C,59 (inactive)
16,COc1ccc(-c2nnc(NC(=O)c3cc(Cl)sc3Cl)o2)c(OC)c1,62 (inactive)
17,CCCOc1ccc(S(=O)(=O)N2CCN(c3ccc(F)cc3)CC2)cc1C,66 (inactive)
18,Cc1nnc(SCc2ccccc2[N+](=O)[O-])s1,61 (inactive)
19,COC(CC(=O)O)c1nc2ccccc2s1 (stereo unspecified),59 (inactive)
20,CCc1ccccc1NC(=O)C(=O)NCCCN1CCOC(c2ccccc2)C1 (stereo unspecified),72 (inactive)
21,Cc1ccc(-c2nc(N3CCOCC3)sc2-c2ccc([N+](=O)[O-])cc2)cc1,74 (inactive)
22,Cc1[nH]c(=O)[nH]c(=O)c1CCC(=O)Nc1ccc(F)c(Cl)c1,60 (inactive)
23,O=C(O)/C=C/C(=O)Nc1ccc(Oc2ccc(Cl)cc2)cc1,53 (inactive)
24,Cc1cc(C(=O)Nc2sccc2-c2nc3ccccc3s2)on1,107 (inactive)

row,SMILES,FP signal (polarization)
1,COc1ccc(S(=O)(=O)NNC(=O)CSCc2nc(-c3ccc(Cl)cc3)cs2)cc1,78 (inactive) and 65 (inactive)
2,Cc1ccc2nc(N(CCN(C)C)C(=O)c3ccc(S(=O)(=O)N4CCCCCC4)cc3)sc2c1,90 (inactive)
3,O=C(CSc1nnc2ccc(-c3cccs3)nn12)NCCc1ccccc1,54 (inactive)
4,CCc1nnc(C2CCN(S(C)(=O)=O)CC2)s1,60 (inactive)
5,CCOC(=O)N1CCc2c(sc(NC(=O)c3ccccc3I)c2C#N)C1,63 (inactive)
6,O=C(/C=C/c1cccc(F)c1)c1cccs1,64 (inactive)
7,CCOC(=O)c1ccc(NC(=O)CSc2nnc(NC(=O)COc3ccc(Cl)cc3Cl)s2)cc1,62 (inactive)
8,O=C(O)CCNC(=S)Nc1ccc(F)c(Cl)c1,54 (inactive)
9,CCOC(=O)Cn1c(=NC(=O)c2ccnn2C)sc2cc(C(C)C)ccc21,69 (inactive)
10,COc1ccc(-c2cc(C(F)(F)F)n3nc(C(=O)Nc4cc5c(cc4[N+](=O)[O-])OCCO5)cc3n2)cc1,37 (inactive)
11,O=C(Nc1cc(F)ccc1F)N1CCN(c2ccc(-c3ccc4c(c3)OCO4)nn2)CC1,123 (inactive)
12,COc1ccc(NC(=O)c2c(F)cccc2F)cc1N1CCCCC1=O,54 (inactive)
13,C=Cc1cc2ccc(C)cc2nc1Cl,58 (inactive)
14,COc1ccc(Cl)c2sc(NC(=O)C3CCCN(S(C)(=O)=O)C3)nc12 (stereo unspecified),63 (inactive)
15,Cc1noc(NS(=O)(=O)c2ccc(N/C=C(\C#N)c3nc4ccccc4n3C)cc2)c1C,68 (inactive)
16,COc1ccccc1/C=C/C(=O)NC(=S)N1CCCC1,59 (inactive)
17,Cc1nc2sc(C)c(C)n2c(=O)c1NC(=O)c1c(F)cccc1Cl,66 (inactive)
18,O=C(N/N=C\c1ccncc1)N/N=C\c1ccncc1,54 (inactive)
19,Cc1ccnc(NS(=O)(=O)c2ccc(NC(=O)c3ccc([N+](=O)[O-])o3)cc2)n1,61 (inactive)
20,COc1ccc(-c2nnc(NC(=O)CSc3ccc(Cl)cc3)s2)cc1,67 (inactive)
21,COc1ccc(Cl)c2sc(NNC(=O)c3ccc(S(=O)(=O)N4CCc5ccccc5C4)cc3)nc12,11 (active)
22,COc1ccc(N)cc1N1CCCCC1=O,62 (inactive)
23,NC(=O)c1cnn(-c2ccccc2)c1N,55 (inactive)
24,COc1cn(CC(=O)Nc2ccc(C)cc2C)c(CSc2nnnn2C)cc1=O,52 (inactive)
